# Test results from ChEMBL document CHEMBL3988442, “University of Dundee, Small-Polar-MMV Screening Library” (2021).
# About 1,000 (1.4%) of roughly 69,000 compounds showed an effect of 50% or more. This is one part of a sample in which strong results are shown more often than they occur.
# Tested on: Leishmania donovani
# Test: Leishmania intramacrophage assay
# Type: functional, organism-based
# Set-up: scale not given: in the data most compounds retested in dose-response had high values
smiles,measurement,setting,value
COc1ccc(CNC[C@@]2(COc3cccnc3)C[C@@H](O)[C@@H](O)C2)cc1.Cl,Percent Effect,"30.3 µM, […]",14.18%
Cc1nc2ccnn2c(C)c1CCC(=O)N1CCN2CCCCC2C1 (stereo unspecified),Percent Effect,30 µM,11.28%
O=C(C1CCCCC1)N1CCCC([C@@H]2C[C@H](C(F)F)n3ncnc3N2)C1 (stereo partly specified),Percent Effect,"30.3 µM, […]",0.241%
Cc1nc(N(C)CCCc2nccn2C)c2c(C)nn(C)c2n1,Percent Effect,"30.3 µM, […]",1.733%
Cc1ccc(CN2CC[C@H]3[C@H](CC(Cn4cccn4)N3C)C2)s1.O=C(O)C(F)(F)F.O=C(O)C(F)(F)F.O=C(O)C(F)(F)F (stereo partly specified),Percent Effect,"30.3 µM, […]",-11.42%
CN1CC[C@H](N(Cc2ccccc2)CC2CC2)C[C@H](O)C1,Percent Effect,"30.3 µM, […]",31.47%
CN1CC[C@H](N(C)Cc2ccccc2)C[C@H](O)C1,Percent Effect,"30.3 µM, […]",20.46%
CN1CC[C@H](N(Cc2ccccc2)Cc2ccccc2)C[C@H](O)C1,Percent Effect,"30.3 µM, […]",94.14%
CC(C)Sc1ncccc1C(=O)NCc1ccc(O)cc1,Percent Effect,30 µM,14.96%
CCN(C)S(=O)(=O)NCC(O)c1c(Cl)cccc1Cl (stereo unspecified),Percent Effect,"30.3 µM, […]",41.58%
CCN(CC)S(=O)(=O)NCC(O)c1c(Cl)cccc1Cl (stereo unspecified),Percent Effect,"30.3 µM, […]",62.85%
CCCS(=O)(=O)NCC(O)c1c(Cl)cccc1Cl (stereo unspecified),Percent Effect,"30.3 µM, […]",7.191%
CCCc1nc(CN2CCCC2Cn2cccn2)cs1 (stereo unspecified),Percent Effect,"30.3 µM, […]",31.37%
CCN1CCC2(CC1)CC(CC(=O)N(C)C)c1ccc(F)cc12 (stereo unspecified),Percent Effect,"30.3 µM, […]",64.47%
CCC(=O)N1CCC2(CC1)CC(CC(=O)N(C)C)c1ccc(F)cc12 (stereo unspecified),Percent Effect,"30.3 µM, […]",35.94%
CN(C)C(=O)CC1CC2(CCN(CC3CC3)CC2)c2cc(F)ccc21.O=C(O)C(F)(F)F (stereo unspecified),Percent Effect,"30 µM, 30.03 µM",16.14%
CC(=O)Nc1ccc(CNCC(O)c2ccccc2)cc1 (stereo unspecified),Percent Effect,"30.3 µM, […]",-2.839%
CCOc1ccc(CNCC(O)c2ccccc2)cc1Cl.Cl (stereo unspecified),Percent Effect,"30.3 µM, […]",14.87%
CCc1ccc(CNC(=O)NC2CCCc3c2cnn3CCO)s1 (stereo unspecified),Percent Effect,"30.3 µM, […]",21.53%
O=C(Cc1ccccn1)N1CCCC(c2nccn2CC2CCC2)C1 (stereo unspecified),Percent Effect,"30.3 µM, […]",-1.281%
CCOc1ccccc1OC1CCN(Cc2ccn(C)c(=O)c2)CC1,Percent Effect,30 µM,5.552%
CCCS(=O)(=O)N1CCC(NC(=O)c2cc3ccccc3s2)CC1,Percent Effect,"30.3 µM, […]",22.53%
CC(C)CN1CCC2(C=C(C(=O)N(C)C)c3ccccc32)CC1.O=C(O)C(F)(F)F,Percent Effect,"30.3 µM, […]",41.74%
CCC(=O)N1CCC2(C=C(C(=O)N3CCCC3)c3ccccc32)CC1,Percent Effect,"30.3 µM, […]",11.1%
CC(C)N1CCC2(C=C(C(=O)N(C)C)c3ccccc32)CC1.O=C(O)C(F)(F)F,Percent Effect,"30.3 µM, […]",-11.73%
CCN1CCC2(C=C(C(=O)N(C)C)c3ccccc32)CC1.O=C(O)C(F)(F)F,Percent Effect,"30.3 µM, […]",51.51%
CCC(=O)N1CCC2(C=C(C(=O)N(C)C)c3ccccc32)CC1,Percent Effect,"30.3 µM, […]",92.12%
CN1CCC2(C=C(C(=O)N(C)C)c3ccccc32)CC1,Percent Effect,"30.3 µM, […]",38.98%
CC(C)Cc1cc(CNc2nc(-c3cccnc3)nc3c2CNC3)no1,Percent Effect,"30.3 µM, […]",9.598%
O=C(c1cccnc1)N1CCN(CC2CC2)c2ncccc2C1,Percent Effect,"30.3 µM, […]",14.27%
O=C(c1ccoc1)N1CC[C@@H]2O[C@@H](COCc3ccccn3)CC[C@@H]21,Percent Effect,"30.3 µM, […]",-30.2%
O=C(N1CCOCC1)N1CC[C@H]2[C@@H]1CCC(=O)N2c1ccccc1,Percent Effect,"30.3 µM, […]",31.55%
O=C(c1ccc2c(c1)OCO2)N1CCC[C@]2(C[C@H](OCC3CC3)CO2)C1,Percent Effect,"30 µM, 30.03 µM",23.48%
O=C(Nc1cccc(N2CCN(CC3CC3)CC2)c1)N1CCCC1,Percent Effect,"30.3 µM, […]",55.96%
Cn1cccc1C(=O)N1CCC(c2nccn2Cc2ccncc2)CC1,Percent Effect,"30.3 µM, […]",6.64%
Cc1nn(C)c(C)c1S(=O)(=O)N(CC(N)=O)CC(C)C,Percent Effect,"30.3 µM, […]",-2.964%
CN(C)c1ccc(CC(=O)N[C@@H]2CCNC[C@H]2O)cc1,Percent Effect,"30 µM, 30.03 µM",-29.81%
Cc1cc(C)n(CC2CCCN2CC(=O)N(C)Cc2ccc(C)o2)n1 (stereo unspecified),Percent Effect,"30.3 µM, […]",94.04%
O=C(Nc1cccc(OCC(F)F)n1)c1ccncc1F,Percent Effect,"30.3 µM, […]",29.54%
Cc1nc(CN2CCO[C@H]3CN(C(=O)c4cccn4C)C[C@H]32)cs1,Percent Effect,"30.3 µM, […]",20.02%
Cc1nc(C)c(C)c(N2CCC(NCCOc3ccccc3)CC2)n1,Percent Effect,"30.3 µM, […]",58.55%
CCN(CCSc1ccccc1)C(=O)c1cn([C@H]2CC[C@@H](N)CC2)nn1,Percent Effect,"30.3 µM, […]",13.68%
Cc1[nH]c2ccc(Cl)cc2c1CCNc1ncnc2c1CCNC2,Percent Effect,"30.3 µM, […]",54.3%
COc1ccc(F)cc1-c1ccccc1CC1(C(=O)O)CCOCC1,Percent Effect,"30.3 µM, […]",-18.67%
Cn1cc(-c2nnn3c2COC(CNC(=O)c2cccs2)C3)cn1 (stereo unspecified),Percent Effect,"30.3 µM, […]",37.28%
COCC1c2c(cnn2C)CCN1C(=O)c1cscn1.O=C(O)C(F)(F)F (stereo unspecified),Percent Effect,"30.3 µM, […]",23.63%
CCc1nc2c(NCC3COc4cc(OC)ccc4C3)ncnc2o1 (stereo unspecified),Percent Effect,"30.3 µM, […]",60.09%
COc1cccc(-c2cccc(N3CCC(N[C@@H]4CCOC4)CC3)c2)c1,Percent Effect,"30.3 µM, […]",96%
c1cncc(-c2noc(CNc3ncnc4c3CCNCC4)n2)c1,Percent Effect,"30.3 µM, […]",35.11%
COCc1noc(CCNc2ncnc3c2CCNCC3)n1,Percent Effect,"30.3 µM, […]",2.148%
CCn1c(N)nc2cc(C(=O)NCCc3ccccc3F)cnc21,Percent Effect,"30.3 µM, […]",-34.47%
